Source: the supplement of paper PMC11732987, “Enantioselective OTUD7B fragment discovery through chemoproteomics screening and high-throughput optimisation” (Communications Chemistry, 2025)

Columns and labels:
Assay in all cases: log2 ratio of Biotin-Ahx-Ub-VS probe labelling (compound/DMSO); higher = less target engagement, active = hit call of the paper (q ≤ 0.05, log2 ratio ≤ -1)
Details in all cases: treatment time: 3 h
[1] = compound: CCC1N(CCc2sccc12)C(=O)CCl
Method in brief: (§1)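 For activity-based profiling, 495 µg portions of HEK293T lysate in Tris/CHAPS/IGEPAL buffer with protease inhibitors were treated in triplicate with compound at 50 or 200 µM or with DMSO for 3 h. A 1 h incubation with Biotin-Ahx-Ub-VS (0.5 µM final) followed, then NeutrAvidin enrichment, LysC and trypsin digestion and diaPASEF LC-MS/MS. The compound/DMSO base-two log ratios were averaged from median-normalised label-free quantities using an unpaired t-test. Proteins needed at least 2 unique peptides to be included.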

[2] = compound: CN1c2ccccc2C(CS1(=O)=O)NC(=O)CCl
Method in brief: as §1

[3] = compound: Cl.ClCC(=O)N1CCc2ncncc2C1
Method in brief: as §1

[4] = compound: Cl.Cn1ncc2C(CCCc12)NC(=O)CCl
Method in brief: as §1

[5] = compound: ClCC(=O)NC1CCOc2ccccc12
Method in brief: as §1

[6] = compound: ClCC(=O)NC1CCCc2ccccc12
Method in brief: (§2)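 Values are average ratios of compound to vehicle from an unpaired t-test, limited to proteins with at least two unique peptides. HEK293T lysate (495 µg per sample, in Tris/CHAPS/IGEPAL buffer with protease inhibitors) was exposed in triplicate to a concentration series of compound or to vehicle for 3 h, then to Biotin-Ahx-Ub-VS at 0.5 µM final for 1 h. Labelled deubiquitinases were enriched on NeutrAvidin, digested with LysC and trypsin, and analysed by diaPASEF LC-MS/MS. Ratios are given on a log2 scale from Spectronaut label-free protein quantities normalised to the global median.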

[7] = compound: ClCC(=O)N[C@@H]1CCCc2ccccc12
Method in brief: as §2

[8] = compound: ClCC(=O)N[C@H]1CCCc2ccccc12
Method in brief: as §2

[9] = compound: CCC1N(CCc2cc(OC)c(Cl)cc12)C(=O)CCl
Method in brief: as §1

[10] = compound: CCCC1N(CCc2cc(OC)c(OC)cc12)C(=O)CCl
Method in brief: as §1

Measured: log2 ratio of Biotin-Ahx-Ub-VS probe labelling

UniProt P51784
UniProt P51784, sequence (P51784 whole entry): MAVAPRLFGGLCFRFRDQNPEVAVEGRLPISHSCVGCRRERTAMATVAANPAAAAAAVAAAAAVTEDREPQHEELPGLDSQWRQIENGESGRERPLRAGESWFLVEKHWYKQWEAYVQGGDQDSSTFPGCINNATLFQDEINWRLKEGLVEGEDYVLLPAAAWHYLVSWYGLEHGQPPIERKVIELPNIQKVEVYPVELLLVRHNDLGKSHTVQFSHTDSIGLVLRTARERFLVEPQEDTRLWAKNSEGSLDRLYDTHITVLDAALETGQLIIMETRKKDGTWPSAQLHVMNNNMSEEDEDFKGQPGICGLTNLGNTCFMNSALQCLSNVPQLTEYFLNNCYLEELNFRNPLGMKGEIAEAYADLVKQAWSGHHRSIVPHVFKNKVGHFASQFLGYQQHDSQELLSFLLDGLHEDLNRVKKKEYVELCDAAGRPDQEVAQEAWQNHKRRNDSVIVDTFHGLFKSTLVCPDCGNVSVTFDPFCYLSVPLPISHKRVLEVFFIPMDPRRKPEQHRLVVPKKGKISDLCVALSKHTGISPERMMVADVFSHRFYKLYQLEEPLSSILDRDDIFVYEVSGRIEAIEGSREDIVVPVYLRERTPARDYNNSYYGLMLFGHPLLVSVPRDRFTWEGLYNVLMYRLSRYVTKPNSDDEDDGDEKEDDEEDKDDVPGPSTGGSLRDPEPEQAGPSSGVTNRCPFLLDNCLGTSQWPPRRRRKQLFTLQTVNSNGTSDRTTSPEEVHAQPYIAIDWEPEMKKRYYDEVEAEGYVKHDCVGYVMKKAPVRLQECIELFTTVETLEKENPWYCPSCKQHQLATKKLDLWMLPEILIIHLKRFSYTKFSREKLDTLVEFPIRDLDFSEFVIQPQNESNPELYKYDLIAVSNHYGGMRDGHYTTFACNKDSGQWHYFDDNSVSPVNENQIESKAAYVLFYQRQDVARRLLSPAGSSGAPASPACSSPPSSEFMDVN
inactive: [1]; compound concentration: 50uM 0.031 | [1]; compound concentration: 200uM -0.194 | [2]; compound concentration: 50uM -0.0381 | [2]; compound concentration: 200uM -0.118 | [3]; compound concentration: 50uM 0.0396 | [3]; compound concentration: 200uM -0.389 | [4]; compound concentration: 50uM 0.218 | [4]; compound concentration: 200uM 0.132 | [5]; compound concentration: 50uM 0.157 | [5]; compound concentration: 200uM -0.115 | [6]; compound concentration: 0.78uM -0.0264 | [6]; compound concentration: 1.56uM -0.0198 | [6]; compound concentration: 3.13uM -0.0986 | [6]; compound concentration: 6.25uM 0.0318 | [6]; compound concentration: 12.5uM -0.0982 | [6]; compound concentration: 25uM -0.201 | [6]; compound concentration: 50uM 0.0391 | [6]; compound concentration: 100uM -0.0818 | [6]; compound concentration: 200uM -0.0885 | [7]; compound concentration: 0.78uM -0.219 | [7]; compound concentration: 1.56uM -0.052 | [7]; compound concentration: 3.13uM -0.00301 | [7]; compound concentration: 6.25uM -0.0872 | [7]; compound concentration: 12.5uM -0.0816 | [7]; compound concentration: 25uM 0.00546 | [7]; compound concentration: 50uM -0.0574 | [7]; compound concentration: 100uM -0.00104 | [7]; compound concentration: 200uM -0.228 | [8]; compound concentration: 0.78uM -0.0931 | [8]; compound concentration: 1.56uM -0.0394 | [8]; compound concentration: 3.13uM -0.0291 | [8]; compound concentration: 6.25uM 0.0533 | [8]; compound concentration: 12.5uM -0.077 | [8]; compound concentration: 25uM -0.127 | [8]; compound concentration: 50uM -0.0252 | [8]; compound concentration: 100uM -0.0157 | [8]; compound concentration: 200uM -0.158 | [9]; compound concentration: 50uM -0.0453 | [9]; compound concentration: 200uM -0.739 | [10]; compound concentration: 50uM -0.482
active: [10]; compound concentration: 200uM -1.44

USP36 (UniProt Q9P275)
UniProt Q9P275, sequence (Q9P275 whole entry): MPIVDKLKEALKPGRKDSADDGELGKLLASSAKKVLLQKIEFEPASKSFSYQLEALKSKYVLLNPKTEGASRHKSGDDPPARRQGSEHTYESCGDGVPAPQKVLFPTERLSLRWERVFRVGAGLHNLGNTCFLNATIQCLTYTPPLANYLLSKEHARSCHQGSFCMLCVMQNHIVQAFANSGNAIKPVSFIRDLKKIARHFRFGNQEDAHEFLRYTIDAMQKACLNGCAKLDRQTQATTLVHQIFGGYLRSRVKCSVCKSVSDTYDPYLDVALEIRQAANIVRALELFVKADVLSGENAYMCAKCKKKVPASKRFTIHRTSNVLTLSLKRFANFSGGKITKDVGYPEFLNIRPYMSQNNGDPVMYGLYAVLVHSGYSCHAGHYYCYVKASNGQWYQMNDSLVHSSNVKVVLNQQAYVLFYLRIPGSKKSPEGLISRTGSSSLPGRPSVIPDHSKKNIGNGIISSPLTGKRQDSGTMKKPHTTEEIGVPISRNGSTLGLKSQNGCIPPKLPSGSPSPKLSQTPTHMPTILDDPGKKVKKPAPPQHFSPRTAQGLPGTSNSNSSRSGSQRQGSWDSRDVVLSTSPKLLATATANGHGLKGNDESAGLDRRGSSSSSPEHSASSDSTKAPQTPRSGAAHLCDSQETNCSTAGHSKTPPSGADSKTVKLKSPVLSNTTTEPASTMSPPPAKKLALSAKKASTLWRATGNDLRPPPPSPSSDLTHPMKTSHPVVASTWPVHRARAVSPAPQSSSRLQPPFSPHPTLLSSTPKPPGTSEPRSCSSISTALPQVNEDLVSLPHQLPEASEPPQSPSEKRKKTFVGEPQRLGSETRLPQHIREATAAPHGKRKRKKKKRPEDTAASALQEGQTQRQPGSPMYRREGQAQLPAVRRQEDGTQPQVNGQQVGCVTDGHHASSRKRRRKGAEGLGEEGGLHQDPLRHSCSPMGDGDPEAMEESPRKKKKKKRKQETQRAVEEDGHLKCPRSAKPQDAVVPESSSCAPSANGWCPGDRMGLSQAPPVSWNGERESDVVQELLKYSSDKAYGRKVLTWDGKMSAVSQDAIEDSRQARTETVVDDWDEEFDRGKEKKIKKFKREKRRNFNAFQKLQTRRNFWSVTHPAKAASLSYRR
inactive: [1]; compound concentration: 50uM 0.0835 | [1]; compound concentration: 200uM 0.229 | [2]; compound concentration: 50uM -0.127 | [2]; compound concentration: 200uM -0.0119 | [3]; compound concentration: 50uM -0.031 | [3]; compound concentration: 200uM -0.0419 | [4]; compound concentration: 50uM -0.145 | [4]; compound concentration: 200uM 0.158 | [5]; compound concentration: 50uM -0.121 | [5]; compound concentration: 200uM 0.283 | [6]; compound concentration: 0.78uM 0.0108 | [6]; compound concentration: 1.56uM -0.0128 | [6]; compound concentration: 3.13uM -0.0405 | [6]; compound concentration: 6.25uM -0.0421 | [6]; compound concentration: 12.5uM -0.0282 | [6]; compound concentration: 25uM -0.0131 | [6]; compound concentration: 50uM -0.0217 | [6]; compound concentration: 100uM -0.0954 | [6]; compound concentration: 200uM -0.112 | [7]; compound concentration: 0.78uM 0.107 | [7]; compound concentration: 1.56uM -0.0192 | [7]; compound concentration: 3.13uM 0.083 | [7]; compound concentration: 6.25uM 0.157 | [7]; compound concentration: 12.5uM 0.0169 | [7]; compound concentration: 25uM 0.092 | [7]; compound concentration: 50uM -0.0214 | [7]; compound concentration: 100uM 0.019 | [7]; compound concentration: 200uM -0.0674 | [8]; compound concentration: 0.78uM -0.0951 | [8]; compound concentration: 1.56uM 0.0305 | [8]; compound concentration: 3.13uM 0.102 | [8]; compound concentration: 6.25uM -0.0246 | [8]; compound concentration: 12.5uM -0.0557 | [8]; compound concentration: 25uM -0.0153 | [8]; compound concentration: 50uM -0.0239 | [8]; compound concentration: 100uM -0.0145 | [8]; compound concentration: 200uM 0.0455 | [9]; compound concentration: 50uM -0.334 | [9]; compound concentration: 200uM -0.141 | [10]; compound concentration: 50uM -0.272 | [10]; compound concentration: 200uM -0.0152
